Laboratory results as given in the supplement of paper PMC11732987, “Enantioselective OTUD7B fragment discovery through chemoproteomics screening and high-throughput optimisation” (Communications Chemistry, 2025).

Columns and labels:
Assay in all cases: log2 ratio of Biotin-Ahx-Ub-VS probe labelling (fragment/DMSO); higher = less target engagement (more negative = stronger competition), active = hit call of the paper (q ≤ 0.05, log2 ratio ≤ -1)
Conditions in all cases: compound concentration: 200 uM; treatment time: 3 h
[1] = target: T1, ALG13 (UniProt Q9NP73)
T1 sequence (whole entry): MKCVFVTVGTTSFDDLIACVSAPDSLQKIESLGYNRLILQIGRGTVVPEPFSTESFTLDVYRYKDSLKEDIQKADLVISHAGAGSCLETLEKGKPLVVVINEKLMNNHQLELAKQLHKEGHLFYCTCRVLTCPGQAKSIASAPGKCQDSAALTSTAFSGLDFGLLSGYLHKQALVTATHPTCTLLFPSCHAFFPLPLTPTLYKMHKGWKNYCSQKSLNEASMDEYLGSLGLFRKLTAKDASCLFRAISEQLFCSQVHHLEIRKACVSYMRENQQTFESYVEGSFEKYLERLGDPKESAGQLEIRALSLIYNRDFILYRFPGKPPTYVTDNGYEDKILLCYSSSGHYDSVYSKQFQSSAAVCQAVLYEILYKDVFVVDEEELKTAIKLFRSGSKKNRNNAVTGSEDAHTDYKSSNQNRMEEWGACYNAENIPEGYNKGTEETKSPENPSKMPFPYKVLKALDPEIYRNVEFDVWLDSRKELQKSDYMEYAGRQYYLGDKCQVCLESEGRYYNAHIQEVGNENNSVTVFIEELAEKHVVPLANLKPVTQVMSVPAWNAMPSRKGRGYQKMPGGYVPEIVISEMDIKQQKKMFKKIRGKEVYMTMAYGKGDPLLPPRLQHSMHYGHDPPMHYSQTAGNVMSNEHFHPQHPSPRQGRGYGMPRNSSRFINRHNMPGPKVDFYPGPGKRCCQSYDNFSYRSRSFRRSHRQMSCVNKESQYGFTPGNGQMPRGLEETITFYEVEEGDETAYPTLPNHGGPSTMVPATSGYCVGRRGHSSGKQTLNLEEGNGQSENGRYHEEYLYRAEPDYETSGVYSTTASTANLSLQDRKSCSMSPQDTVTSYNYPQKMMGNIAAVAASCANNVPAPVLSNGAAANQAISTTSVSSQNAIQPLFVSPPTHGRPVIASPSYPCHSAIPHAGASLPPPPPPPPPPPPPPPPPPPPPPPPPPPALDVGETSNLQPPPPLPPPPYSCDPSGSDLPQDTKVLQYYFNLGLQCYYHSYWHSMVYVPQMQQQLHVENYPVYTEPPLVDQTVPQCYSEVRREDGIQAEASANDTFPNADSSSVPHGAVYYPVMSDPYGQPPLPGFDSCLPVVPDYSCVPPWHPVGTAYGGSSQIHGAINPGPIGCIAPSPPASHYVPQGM
Outline: (§1)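 Lysate from HEK293T cells, 495 µg per sample in Tris/CHAPS/IGEPAL buffer with protease inhibitors, was treated for 3 h in triplicate with fragment at 200 µM or vehicle. Biotin-Ahx-Ub-VS was next added at 0.5 µM final for 1 h. The labelled DUBs were enriched with NeutrAvidin, digested with LysC and trypsin, and run by diaPASEF LC-MS/MS, with values given as average log2 fragment/vehicle ratios by unpaired t-test on global-median-normalised Spectronaut quantities of proteins with ≥2 unique peptides.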

[2] = target: ATXN3 (UniProt P54252)
Sequence of ATXN3 (P54252 whole entry): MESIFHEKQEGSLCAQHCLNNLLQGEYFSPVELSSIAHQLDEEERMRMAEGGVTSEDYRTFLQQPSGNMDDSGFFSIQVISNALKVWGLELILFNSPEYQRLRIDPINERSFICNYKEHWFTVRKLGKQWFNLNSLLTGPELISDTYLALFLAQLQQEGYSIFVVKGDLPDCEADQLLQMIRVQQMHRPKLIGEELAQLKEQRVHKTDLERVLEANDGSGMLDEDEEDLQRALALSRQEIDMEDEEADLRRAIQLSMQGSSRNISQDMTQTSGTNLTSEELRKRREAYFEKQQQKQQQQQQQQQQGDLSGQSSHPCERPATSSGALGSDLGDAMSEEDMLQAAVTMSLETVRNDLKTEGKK
Outline: as §1

[3] = target: T2, BAP1 (UniProt Q92560)
T2 sequence (whole entry): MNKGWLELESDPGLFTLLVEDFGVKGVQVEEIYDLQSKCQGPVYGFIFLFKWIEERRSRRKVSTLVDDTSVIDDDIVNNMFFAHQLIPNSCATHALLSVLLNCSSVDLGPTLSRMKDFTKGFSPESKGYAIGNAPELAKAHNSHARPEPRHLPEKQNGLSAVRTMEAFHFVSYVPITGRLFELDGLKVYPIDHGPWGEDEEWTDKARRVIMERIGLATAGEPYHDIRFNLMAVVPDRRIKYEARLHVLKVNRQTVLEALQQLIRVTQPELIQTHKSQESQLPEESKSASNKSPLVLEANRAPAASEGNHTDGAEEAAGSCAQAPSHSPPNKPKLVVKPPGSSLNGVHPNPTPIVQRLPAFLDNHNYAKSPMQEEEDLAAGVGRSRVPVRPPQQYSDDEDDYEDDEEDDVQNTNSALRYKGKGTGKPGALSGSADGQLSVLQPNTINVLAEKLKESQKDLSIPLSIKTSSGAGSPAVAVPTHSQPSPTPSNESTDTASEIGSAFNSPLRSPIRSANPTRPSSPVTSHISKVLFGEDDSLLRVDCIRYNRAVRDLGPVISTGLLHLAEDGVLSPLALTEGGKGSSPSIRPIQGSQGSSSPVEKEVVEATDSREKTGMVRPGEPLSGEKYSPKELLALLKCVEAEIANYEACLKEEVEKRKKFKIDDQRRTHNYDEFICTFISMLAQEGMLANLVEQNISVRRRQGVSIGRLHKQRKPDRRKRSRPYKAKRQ
Outline: as §1

[4] = target: EIF3F (UniProt O00303)
Sequence of EIF3F (O00303 whole entry): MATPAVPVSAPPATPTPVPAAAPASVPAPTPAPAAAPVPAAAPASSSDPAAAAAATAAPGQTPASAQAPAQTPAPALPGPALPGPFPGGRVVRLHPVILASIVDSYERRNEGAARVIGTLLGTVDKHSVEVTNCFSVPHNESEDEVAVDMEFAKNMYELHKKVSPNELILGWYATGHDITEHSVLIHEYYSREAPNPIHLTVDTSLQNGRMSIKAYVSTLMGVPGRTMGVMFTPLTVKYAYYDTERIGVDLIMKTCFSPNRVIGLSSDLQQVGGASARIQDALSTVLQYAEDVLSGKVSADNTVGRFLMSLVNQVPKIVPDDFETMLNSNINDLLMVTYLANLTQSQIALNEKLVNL
Outline: as §1

[5] = target: EIF3H (UniProt O15372)
Sequence of EIF3H (O15372 whole entry): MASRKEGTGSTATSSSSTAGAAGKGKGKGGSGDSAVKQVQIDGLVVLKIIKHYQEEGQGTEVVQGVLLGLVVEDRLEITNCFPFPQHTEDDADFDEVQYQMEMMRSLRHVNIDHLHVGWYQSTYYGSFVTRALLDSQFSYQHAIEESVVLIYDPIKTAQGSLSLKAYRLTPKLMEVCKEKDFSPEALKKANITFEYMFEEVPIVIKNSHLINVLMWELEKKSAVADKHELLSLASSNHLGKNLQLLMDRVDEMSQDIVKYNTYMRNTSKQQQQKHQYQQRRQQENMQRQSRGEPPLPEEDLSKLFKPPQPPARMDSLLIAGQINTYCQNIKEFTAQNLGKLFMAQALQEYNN
Outline: as §1

[6] = target: T3, FAM105A (UniProt Q9NUU6)
T3 sequence (whole entry): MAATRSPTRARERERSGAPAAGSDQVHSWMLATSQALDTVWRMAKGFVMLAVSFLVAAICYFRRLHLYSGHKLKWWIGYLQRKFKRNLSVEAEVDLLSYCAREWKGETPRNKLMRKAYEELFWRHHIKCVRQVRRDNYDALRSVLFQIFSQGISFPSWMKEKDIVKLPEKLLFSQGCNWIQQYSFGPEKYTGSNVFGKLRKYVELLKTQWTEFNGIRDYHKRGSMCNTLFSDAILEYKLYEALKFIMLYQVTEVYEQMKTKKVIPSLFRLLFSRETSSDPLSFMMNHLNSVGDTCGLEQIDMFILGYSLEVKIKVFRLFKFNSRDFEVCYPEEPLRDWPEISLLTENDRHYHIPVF
Outline: as §1

[7] = target: OTUB1 (UniProt Q96FW1)
Sequence of OTUB1 (Q96FW1 whole entry): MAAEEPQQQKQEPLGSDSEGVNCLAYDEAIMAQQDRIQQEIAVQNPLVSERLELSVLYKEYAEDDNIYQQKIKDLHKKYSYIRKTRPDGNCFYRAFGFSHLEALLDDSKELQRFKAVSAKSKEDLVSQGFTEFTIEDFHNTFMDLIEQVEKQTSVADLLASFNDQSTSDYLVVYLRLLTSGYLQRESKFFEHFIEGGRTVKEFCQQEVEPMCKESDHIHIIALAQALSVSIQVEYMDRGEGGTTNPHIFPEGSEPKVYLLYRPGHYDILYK
Outline: as §1

[8] = target: T4, OTUD4 (UniProt Q01804)
T4 sequence (whole entry): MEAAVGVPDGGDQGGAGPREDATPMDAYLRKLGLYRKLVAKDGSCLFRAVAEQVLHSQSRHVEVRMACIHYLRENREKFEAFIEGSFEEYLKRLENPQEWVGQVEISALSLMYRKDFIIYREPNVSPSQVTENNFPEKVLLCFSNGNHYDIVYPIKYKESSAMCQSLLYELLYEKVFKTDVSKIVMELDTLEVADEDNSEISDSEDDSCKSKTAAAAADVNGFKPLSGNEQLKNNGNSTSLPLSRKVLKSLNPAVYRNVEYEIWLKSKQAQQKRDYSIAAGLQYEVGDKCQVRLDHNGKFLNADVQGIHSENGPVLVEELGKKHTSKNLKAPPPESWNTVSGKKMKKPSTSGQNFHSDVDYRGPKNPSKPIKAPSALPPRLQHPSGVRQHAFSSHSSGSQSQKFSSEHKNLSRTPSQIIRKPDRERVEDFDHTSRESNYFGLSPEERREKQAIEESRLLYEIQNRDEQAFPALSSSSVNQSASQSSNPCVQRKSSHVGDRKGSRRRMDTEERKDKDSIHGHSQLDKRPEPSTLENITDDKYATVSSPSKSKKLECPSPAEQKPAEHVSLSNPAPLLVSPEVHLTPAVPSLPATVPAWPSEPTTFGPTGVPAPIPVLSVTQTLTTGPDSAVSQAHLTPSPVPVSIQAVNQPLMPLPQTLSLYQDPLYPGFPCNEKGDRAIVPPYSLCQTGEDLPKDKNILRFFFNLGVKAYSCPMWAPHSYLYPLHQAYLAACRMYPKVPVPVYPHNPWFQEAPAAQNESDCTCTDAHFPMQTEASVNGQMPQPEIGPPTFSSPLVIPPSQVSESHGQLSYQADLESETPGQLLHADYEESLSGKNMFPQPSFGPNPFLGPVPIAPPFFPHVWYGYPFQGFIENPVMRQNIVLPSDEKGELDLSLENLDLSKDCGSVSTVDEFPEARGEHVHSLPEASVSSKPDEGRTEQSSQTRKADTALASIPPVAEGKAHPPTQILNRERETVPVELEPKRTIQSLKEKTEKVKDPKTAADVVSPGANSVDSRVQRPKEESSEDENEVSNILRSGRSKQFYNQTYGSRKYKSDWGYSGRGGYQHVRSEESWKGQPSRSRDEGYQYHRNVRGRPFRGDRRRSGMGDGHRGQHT
Outline: as §1

[9] = target: T5, OTUD5 (UniProt Q96G74)
T5 sequence (whole entry): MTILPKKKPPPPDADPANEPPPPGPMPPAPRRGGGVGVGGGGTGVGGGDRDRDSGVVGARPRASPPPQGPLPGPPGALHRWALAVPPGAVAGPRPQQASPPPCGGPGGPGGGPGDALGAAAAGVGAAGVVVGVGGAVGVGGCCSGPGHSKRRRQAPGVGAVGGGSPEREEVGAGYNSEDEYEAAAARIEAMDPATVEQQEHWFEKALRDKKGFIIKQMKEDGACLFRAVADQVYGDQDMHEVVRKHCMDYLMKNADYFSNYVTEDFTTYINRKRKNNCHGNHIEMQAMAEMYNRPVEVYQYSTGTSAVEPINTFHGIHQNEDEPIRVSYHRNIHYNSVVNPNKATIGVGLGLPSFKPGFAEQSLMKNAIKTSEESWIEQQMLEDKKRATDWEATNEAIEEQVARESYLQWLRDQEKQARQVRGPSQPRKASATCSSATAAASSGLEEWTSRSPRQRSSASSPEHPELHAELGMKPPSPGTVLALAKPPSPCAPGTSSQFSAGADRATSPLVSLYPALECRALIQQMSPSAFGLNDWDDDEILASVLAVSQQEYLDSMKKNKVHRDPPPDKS
Outline: as §1

Measured: log2 ratio of Biotin-Ahx-Ub-VS probe labelling

Cl.O=C(CCl)NCCN1CCc2ccccc21
active: [3] -1.61
inactive: [1] -0.000809 | [2] -0.887 | [4] -0.106 | [5] 0.469 | [6] 0.43 | [7] 0.169 | [8] -0.775 | [9] -0.79
